Results on 6 sequences are retold here after publication PMC7862700, “An all-to-all approach to the identification of sequence-specific readers for epigenetic DNA modifications on cytosine”.

Holding throughout (experiment): DAPPL (digital affinity profiling via proximity ligation, sequencing); 10 mM Tris-HCl pH 7.5, 50 mM NaCl, 1 mM DTT, 4% glycerol, room temperature, 30 min; GST-TFs on glutathione beads, 16-mer random dsDNA library, 0.1% formaldehyde crosslink after washing; high values mean tight binding
What all share (conditions): protein: recombinant; tags: N-terminal GST; dsDNA, one strand shown

The target in one test is T1, ERF (Homo sapiens, UniProt P50548 1-548).
T1 sequence: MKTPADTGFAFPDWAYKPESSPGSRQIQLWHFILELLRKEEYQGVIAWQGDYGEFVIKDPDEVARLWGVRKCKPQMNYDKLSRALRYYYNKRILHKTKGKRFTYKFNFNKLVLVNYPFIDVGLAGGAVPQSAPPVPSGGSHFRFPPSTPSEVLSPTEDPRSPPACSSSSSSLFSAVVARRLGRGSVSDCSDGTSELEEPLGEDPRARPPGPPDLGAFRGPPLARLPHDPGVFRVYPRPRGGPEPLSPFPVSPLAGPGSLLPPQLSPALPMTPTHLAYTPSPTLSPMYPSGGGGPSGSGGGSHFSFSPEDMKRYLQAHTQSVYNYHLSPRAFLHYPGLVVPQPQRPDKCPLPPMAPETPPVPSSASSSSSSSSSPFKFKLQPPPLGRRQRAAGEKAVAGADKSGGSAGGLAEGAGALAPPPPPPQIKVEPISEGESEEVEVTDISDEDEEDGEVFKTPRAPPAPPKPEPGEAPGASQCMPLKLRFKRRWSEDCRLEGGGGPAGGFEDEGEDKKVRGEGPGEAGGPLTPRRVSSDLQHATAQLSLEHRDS
Put shortly: (§1)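 In yeast, human transcription factors were expressed with a GST fusion, then pulled down on glutathione beads and given DNA barcodes. Pooled with a tag-only sample, they were exposed to 200 nmole of a 16-mer random double-stranded DNA library (Tris/NaCl/DTT/glycerol buffer, room temperature, 30 min), washed, crosslinked with 0.1% formaldehyde, proximity-ligated using BsaI/T4 ligase for 1 h at 37 °C, PCR-amplified and read on an Illumina NextSeq500. Each hexamer's frequency of reads for a factor, divided by the matching frequency for the tag-only sample, gives the binding signal.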

Another test deals with T2, ETV3L (Homo sapiens, UniProt Q6ZN32 1-361).
T2 sequence: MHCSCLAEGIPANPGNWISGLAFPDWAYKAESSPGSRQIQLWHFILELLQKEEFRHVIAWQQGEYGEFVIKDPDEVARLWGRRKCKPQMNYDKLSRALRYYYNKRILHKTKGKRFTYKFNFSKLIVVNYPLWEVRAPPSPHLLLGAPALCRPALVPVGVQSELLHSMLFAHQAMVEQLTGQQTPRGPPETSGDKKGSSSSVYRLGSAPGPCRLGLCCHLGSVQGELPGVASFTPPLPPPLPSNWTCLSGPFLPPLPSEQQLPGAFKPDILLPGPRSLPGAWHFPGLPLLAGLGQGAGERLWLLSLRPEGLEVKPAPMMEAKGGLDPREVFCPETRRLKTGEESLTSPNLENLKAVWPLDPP
Put shortly: as §1

The next test concerns the target T3, ETS2 (Homo sapiens, UniProt P15036 1-469).
T3 sequence: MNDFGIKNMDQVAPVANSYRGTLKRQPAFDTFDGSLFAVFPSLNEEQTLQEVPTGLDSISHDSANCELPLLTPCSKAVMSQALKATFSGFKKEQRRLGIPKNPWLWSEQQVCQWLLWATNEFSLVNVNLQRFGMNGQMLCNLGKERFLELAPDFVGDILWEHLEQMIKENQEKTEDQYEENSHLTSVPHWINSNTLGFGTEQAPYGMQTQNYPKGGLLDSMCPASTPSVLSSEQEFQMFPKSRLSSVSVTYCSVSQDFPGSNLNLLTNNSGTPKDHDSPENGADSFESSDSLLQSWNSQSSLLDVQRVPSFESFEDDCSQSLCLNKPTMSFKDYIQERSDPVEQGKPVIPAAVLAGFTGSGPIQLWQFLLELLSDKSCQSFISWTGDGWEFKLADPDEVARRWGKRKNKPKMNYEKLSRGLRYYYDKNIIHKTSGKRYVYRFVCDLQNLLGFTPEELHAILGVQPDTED
An outline of the steps:
as §1

A further test deals with T4, SPDEF (Homo sapiens, UniProt O95238 1-335).
T4 sequence: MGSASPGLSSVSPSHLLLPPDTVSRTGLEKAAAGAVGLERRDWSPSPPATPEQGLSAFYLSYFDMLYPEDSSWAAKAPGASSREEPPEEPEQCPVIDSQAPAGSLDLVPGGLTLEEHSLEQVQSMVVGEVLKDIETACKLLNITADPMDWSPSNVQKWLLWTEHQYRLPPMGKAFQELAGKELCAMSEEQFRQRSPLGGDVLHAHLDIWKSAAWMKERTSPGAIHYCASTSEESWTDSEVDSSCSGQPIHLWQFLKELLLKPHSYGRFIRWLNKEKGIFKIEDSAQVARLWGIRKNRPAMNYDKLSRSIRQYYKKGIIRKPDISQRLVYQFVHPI
Put shortly: as §1

For the next test, the target named is T5, ETV7 (Homo sapiens, UniProt Q9Y603 1-341).
T5 sequence: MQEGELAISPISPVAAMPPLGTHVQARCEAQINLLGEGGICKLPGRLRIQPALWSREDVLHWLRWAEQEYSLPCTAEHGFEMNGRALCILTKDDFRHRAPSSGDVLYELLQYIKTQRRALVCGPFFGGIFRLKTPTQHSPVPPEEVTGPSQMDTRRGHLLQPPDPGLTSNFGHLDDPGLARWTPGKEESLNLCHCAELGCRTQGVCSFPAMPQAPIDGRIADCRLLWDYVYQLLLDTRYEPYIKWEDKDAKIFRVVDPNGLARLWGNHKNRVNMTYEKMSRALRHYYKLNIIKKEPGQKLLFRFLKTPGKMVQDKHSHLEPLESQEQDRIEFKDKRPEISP
Put shortly: as §1

In a further test the target is T6, ELF5 (Homo sapiens, UniProt Q9UKW6-2 1-255).
T6 sequence: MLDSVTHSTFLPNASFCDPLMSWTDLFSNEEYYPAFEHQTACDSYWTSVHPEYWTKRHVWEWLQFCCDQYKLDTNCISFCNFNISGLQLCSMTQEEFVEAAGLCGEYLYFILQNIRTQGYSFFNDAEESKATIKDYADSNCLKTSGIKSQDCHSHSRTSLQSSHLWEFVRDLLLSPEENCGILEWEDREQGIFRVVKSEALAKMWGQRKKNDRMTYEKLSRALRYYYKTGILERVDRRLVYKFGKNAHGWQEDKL
Put shortly:
as §1

The target of a further test is T7, ETV3 (Homo sapiens, UniProt P41162-2 1-143).
T7 sequence: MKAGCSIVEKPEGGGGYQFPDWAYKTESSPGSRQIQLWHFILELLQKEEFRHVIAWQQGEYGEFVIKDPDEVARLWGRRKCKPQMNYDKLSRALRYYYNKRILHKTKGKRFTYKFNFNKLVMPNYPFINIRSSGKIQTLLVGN
Put shortly:
as §1

The target in the next test is ETV6 (Homo sapiens, UniProt P41212 1-452). An outline of the steps: as §1
Sequence of ETV6 (P41212 whole entry): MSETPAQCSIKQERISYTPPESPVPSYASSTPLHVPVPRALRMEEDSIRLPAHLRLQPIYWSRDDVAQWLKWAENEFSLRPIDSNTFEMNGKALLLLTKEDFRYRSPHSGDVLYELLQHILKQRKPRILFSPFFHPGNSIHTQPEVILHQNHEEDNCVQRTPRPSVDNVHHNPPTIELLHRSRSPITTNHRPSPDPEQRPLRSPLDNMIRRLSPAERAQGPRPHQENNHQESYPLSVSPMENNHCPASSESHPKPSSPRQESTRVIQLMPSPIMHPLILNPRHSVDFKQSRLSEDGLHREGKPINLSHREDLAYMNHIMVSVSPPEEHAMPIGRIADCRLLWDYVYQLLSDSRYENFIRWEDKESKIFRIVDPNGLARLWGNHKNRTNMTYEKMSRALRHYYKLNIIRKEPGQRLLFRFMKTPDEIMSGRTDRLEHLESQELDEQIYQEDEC

For GACTAC, the binding signal with ERF is 1.19 fold enrichment (6-mer frequency, TF over GST control); with ETV3L, 1.17 fold enrichment (6-mer frequency, TF over GST control); with ETS2, 1.08 fold enrichment (6-mer frequency, TF over GST control); in the test with SPDEF it was 1.1 fold enrichment (6-mer frequency, TF over GST control); with ETV7, 1.17 fold enrichment (6-mer frequency, TF over GST control); in the test with ELF5, 1.24 fold enrichment (6-mer frequency, TF over GST control). Further, the binding signal was 1.11 fold enrichment (6-mer frequency, TF over GST control) with ETV3 and 1.11 fold enrichment (6-mer frequency, TF over GST control) with ETV6.
AACACC: the binding signal with ERF was 1.15 fold enrichment (6-mer frequency, TF over GST control); with ETV3L it was 1.15 fold enrichment (6-mer frequency, TF over GST control); in the test with ETS2 it was 1.13 fold enrichment (6-mer frequency, TF over GST control); with SPDEF, 1.15 fold enrichment (6-mer frequency, TF over GST control); in the test with ETV7, 1.13 fold enrichment (6-mer frequency, TF over GST control); with ELF5, 1.09 fold enrichment (6-mer frequency, TF over GST control). The binding signal is 1.13 fold enrichment (6-mer frequency, TF over GST control) with ETV3 and 1.06 fold enrichment (6-mer frequency, TF over GST control) with ETV6.
For the sequence CTCACT, the binding signal is 1.45 fold enrichment (6-mer frequency, TF over GST control) with ERF; 1.52 fold enrichment (6-mer frequency, TF over GST control) in the test with ETV3L; 1.6 fold enrichment (6-mer frequency, TF over GST control) in the test with ETS2; 1.44 fold enrichment (6-mer frequency, TF over GST control) with SPDEF; 1.56 fold enrichment (6-mer frequency, TF over GST control) with ETV7; 1.54 fold enrichment (6-mer frequency, TF over GST control) in the test with ELF5. For the same sequence, the binding signal in the test with ETV3 is 1.5 fold enrichment (6-mer frequency, TF over GST control); with ETV6, 1.6 fold enrichment (6-mer frequency, TF over GST control).
Regarding CCGGAA, the binding signal with ERF was 4.48 fold enrichment (6-mer frequency, TF over GST control); in the test with ETV3L it was 5.28 fold enrichment (6-mer frequency, TF over GST control); with ETS2, 5.63 fold enrichment (6-mer frequency, TF over GST control); in the test with SPDEF, 6.22 fold enrichment (6-mer frequency, TF over GST control); in the test with ETV7, 5.01 fold enrichment (6-mer frequency, TF over GST control); with ELF5, 6.42 fold enrichment (6-mer frequency, TF over GST control). Further, the binding signal is 6.2 fold enrichment (6-mer frequency, TF over GST control) with ETV3 and 6.11 fold enrichment (6-mer frequency, TF over GST control) with ETV6.
Consider GACATT, for which the binding signal with ERF was 1.22 fold enrichment (6-mer frequency, TF over GST control); with ETV3L, 1.17 fold enrichment (6-mer frequency, TF over GST control); in the test with ETS2 it was 1.11 fold enrichment (6-mer frequency, TF over GST control); with SPDEF, 1.13 fold enrichment (6-mer frequency, TF over GST control); in the test with ETV7 it was 1.07 fold enrichment (6-mer frequency, TF over GST control); with ELF5, 1.17 fold enrichment (6-mer frequency, TF over GST control). The binding signal was 1.21 fold enrichment (6-mer frequency, TF over GST control) with ETV3 and 1.26 fold enrichment (6-mer frequency, TF over GST control) with ETV6.
With ACCCTG, the binding signal with ERF is 1.04 fold enrichment (6-mer frequency, TF over GST control); with ETV3L, 1.05 fold enrichment (6-mer frequency, TF over GST control); in the test with ETS2, 1.01 fold enrichment (6-mer frequency, TF over GST control); in the test with SPDEF, 1.03 fold enrichment (6-mer frequency, TF over GST control); with ETV7 it was 1.04 fold enrichment (6-mer frequency, TF over GST control); with ELF5, 1.03 fold enrichment (6-mer frequency, TF over GST control). Besides, the binding signal in the test with ETV3 is 1.13 fold enrichment (6-mer frequency, TF over GST control); with ETV6, 1.07 fold enrichment (6-mer frequency, TF over GST control).
